Data published in PubChem BioAssay (Tox21).
A number with no mark means an inactive call. Active and inactive are the calls of the source. Calls follow the shape of the dose curve; as a rule, active = well fitted curve in the direction sought with a large enough effect in the repeat runs; inconclusive = weak or mixed curves; inactive = flat fitted curve, though single readings scatter.

test: qHTS assay to test for compound auto fluorescence at 460 nm (blue) in HEK293 cells (AID 720678); settings: blue autofluorescence 405/460 nm; series mostly up to 91.3 µM
Text: National Center for Advancing Translational Sciences [NCATS]
NIH Chemical Genomics Center [NCGC]
U.S. Environmental Protection Agency [EPA]
National Institutes of Environmental Health Sciences [NIEHS]
National Toxicology Program [NTP]
U.S. Food and Drug Administration [FDA]
Compound auto fluorescence often interferes with screening of the compound library against various biological targets and signaling pathways. Some of these compounds may have fluorophoric properties. Such properties may interfere with the assay outputs resulting in false positives and/or negatives. To decrease such complications and ensure the compound activities are relevant in terms of biological response, the Tox21 10K compound library was screened for auto fluorescence.
From the fluorophores used as reporter signals in our screening assays, the auto fluorescence equivalencies of compounds against three fluorophores have been evaluated: Triamterene, Fluorescein and Rose Bengal sodium for blue, green and red fluorescence, respectively. The fluorescence intensities were measured using Excitation/Emission wavelengths at 405/460nm, 485/535nm and 540/590nm for blue, green and red labels, respectively. This assay includes the blue fluorescence data.
Tox21 Assay Protocol Summary:
2,000 HEK293 cells in 5 uL of culture medium containing 10% dialyzed FBS per well were dispensed into black wall/clear bottom 1536-well plates using a Multidrop Combi Dispenser (Thermo Scientific). The assay plates were incubated for 4-5 hr at 37C to allow cell attachment to the well bottom, followed by the transfer of 23 nL compound or DMSO vehicle by a pintool work station (Kalypsys, San Diego, CA). After the assay plates were incubated overnight at 37C and 5% CO2, fluorescence intensities in the assay plates were measured by an Envision (PerkinElmer, Shelton, CT) plate reader using three labels for measuring blue, green and red fluorescence at […] 460, 535 and 590nm respectively.
% is scaled to controls: 0 for no effect and ±100 for the full control effect.

| Compound | outcome | fluorescence, % of triamterene |
| --- | --- | --- |
| C[C@]12C(=O)OC(=O)[C@H]1[C@H]1C=C[C@@H]2C1 | inactive | – |
| O=C(C(Cl)Cl)N1CCOC12CCCCC2 | inactive | – |
| C=Cc1ccccc1 | inactive | – |
| COC(=O)C(C)O (stereo not given) | inactive | – |
| CCOc1ccc(NC(N)=O)cc1 | inactive | – |
| Cc1nnc(SCC2=C(C(=O)O)N3C(=O)[C@@H](NC(=O)Cn4cnnn4)[C@H]3SC2)s1 | inactive | – |
| OCC(CBr)(CBr)CBr | inactive | – |
| FC(F)(F)C(F)(F)C(F)(F)C(F)(F)C(F)(F)C(F)(F)C(F)(F)C(F)(F)Br | inactive | – |
| Cc1c[nH]c(=S)[nH]c1=O | inactive | – |
| C1CSCCS1 | inactive | – |
| OCCN1CCN(CCO)CC1 | inactive | – |
| CCN1CC(CCN2CCOCC2)C(c2ccccc2)(c2ccccc2)C1=O (stereo not given) | inactive | – |
| CC(C)Nc1nc(N)nc(Cl)n1 | inactive | – |
| O=C(Cl)c1cccc([N+](=O)[O-])c1 | inactive | – |
| C=C(C)C(=O)OCCOP(=O)(O)O | inactive | – |
| COC(=O)c1ccc(OC)cc1 | inactive | – |
| CC(C)CCCCCCc1ccc(OCCOCCO)cc1 | inactive | – |
| c1ccc(CN(CC2=NCCN2)c2ccccc2)cc1 | inactive | – |
| CCC(=O)Nc1ccc(O)cc1 | inactive | – |
| O=C1CCC(C2CCCCC2)CC1 | inactive | – |

| Compound | outcome | fluorescence, % of triamterene |
| --- | --- | --- |
| CN1C(=O)CC(c2ccccc2)C1=O (stereo not given) | inactive | – |
| O=C(O[C@@H](C(=O)O)[C@@H](OC(=O)c1ccccc1)C(=O)O)c1ccccc1 | inactive | – |
| CCOC(=O)c1ccccc1O | inactive | – |
| CN1CCN(C2=Nc3cc(F)ccc3Cc3ccccc32)CC1 | inactive | – |
| O=[N+]([O-])c1nccn1CO[C@@H](CO)[C@H](O)CO | inactive | – |
| Cc1c(-c2ccccc2)oc2c(C(=O)OCCN3CCCCC3)cccc2c1=O | – | -0.209% [at 18.6 µM] |
| NS(=O)(=O)c1cc(-c2nn[nH]n2)c(NCc2cccs2)cc1Cl | inactive | – |
| CCCNC(C)C(=O)Nc1c(C)csc1C(=O)OC (stereo not given) | – | -0.0757% [at 18.6 µM] |
| CN1CCN(C2=Nc3ccccc3Oc3ccc(Cl)cc32)CC1 | – | 0.0075% [at 18.6 µM] |
| O=c1[nH]cnc2c1ncn2[C@@H]1O[C@H](CO)[C@@H](O)[C@H]1O | inactive | – |
| CCCCC1CCC(=O)O1 (stereo not given) | inactive | – |
| CC(C)c1ccccc1 | inactive | – |
| Nc1cccc(S(=O)(=O)O)c1 | inactive | – |
| CC1(C)O[C@@H]2C[C@H]3[C@@H]4CCC5=CC(=O)CC[C@]5(C)[C@@]4(F)[C@@H](O)C[C@]3(C)[C@]2(C(=O)CCl)O1 | – | -0.0183% [at 18.6 µM] |
| COc1cc2c(cc1N)oc1ccccc12 | inactive | – |
| CCNCCO | inactive | – |
| Nc1ccc2ccccc2c1S(=O)(=O)O | inactive | – |
| CC(C)NC[C@@H](O)COc1cccc2ccccc12 | inactive | – |
| CC1=NN(c2cc(Cl)c(S(=O)(=O)O)cc2Cl)C(=O)C1N=Nc1ccc(S(=O)(=O)O)cc1 (stereo not given) | inactive | – |
| CC(C)(C)C1CCCCC1=O (stereo not given) | inactive | – |
